Results filed as inconclusive are left out. Activity calls are given as the source filed them. Unless noted, the call rests on the fitted dose curve; in most records, active means well fitted curve in the direction sought with a large enough effect in the repeat runs; inconclusive means weak or mixed curves; inactive means no such curve, though single readings can be large; an effect the other way counts as inactive or inconclusive.
Experiments:
[1] = qHTS assay to identify small molecule antagonists of the TGF-beta/Smad signaling pathway - cell viability counter screen (AID 1346824); further: nearly all actives have a fitted effect of over 50% in size; further: potency means the concentration at half of the fitted maximal effect
Outline: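 SBE-bla HEK 293T cells, incubated overnight, then compound plus 0.25 ng/mL TGF-beta1 (stock added) for 5 hr at 37 C. Viability was read in the same wells by CellTiter-Glo luminescence after 30 min at room temperature.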

[2] = qHTS assay to identify small molecule agonists of the TGF-beta/Smad signaling pathway - cell viability counter screen (AID 1346829); further: nearly all actives have a fitted effect of over 45% in size; further: potency means the concentration at half of the fitted maximal effect; on activity change, negative = cytotoxicity: top concentration of the series differs between compounds
Outline: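 CellTiter-Glo luminescence readout; SBE-bla HEK 293T cells, overnight plating, compound 5 hr at 37 C/5% CO2, then bla substrate 2 hr RT, then CellTiter-Glo 30 min RT.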

[3] = qHTS assay to identify small molecule agonists of the TGF-beta/Smad signaling pathway (AID 1346859; active means well fitted activation curve with a large enough effect in the signal ratio in the repeat runs, not every such curve was filed as active; the % refers to the signal ratio; further: series mostly up to about 77 µM)
Outline: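 SBE-bla HEK 293T, 4,000 cells/well, plated o/n; cpd in DMSO, 5 hr, 37 C/5% CO2; B/G FRET substrate 2 hr RT; ex 405, em 460/530 nm.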

[4] = biological target: Thyrotropin-releasing hormone receptor (Homo sapiens) (UniProt P34981); test: qHTS assay to identify small molecule agonists of the thyrotropin-releasing hormone receptor (TRHR) signaling pathway (AID 1346891; calls by dose curve; further: series mostly up to about 58 µM)
Outline: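 Intracellular calcium rise, read as fluorescence every second for 3 min, served as the agonist signal in dye-loaded HEK293 cells expressing TRHR; each compound ran at 15 concentrations in triplicate.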

[5] = Human pregnane X receptor (PXR) small molecule agonists, qHTS cell viability counter screen (AID 1346977); further: nearly all actives have a fitted effect of over 50% in size; further: potency means the concentration at half of the fitted maximal effect
Outline: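 PXR-Luc HepG2, 2,000 cells/well, 5% charcoal-stripped FBS; 5hr settle; cpd 24hr, 37C/5% CO2; CellTiter-Fluor at 23hr, read 1hr later (fluorescence).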

[6] = Caspase-3/7 induction in HepG2 cells by small molecules, qHTS assay (AID 1346978); further: nearly all actives have a fitted effect of over 15% in size; further: potency means the concentration at half of the fitted maximal effect
Outline: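 Wild-type HepG2 cells, 2,000/well, settled 5 hr at 37 C and 5% CO2, then compound-treated for 17 hr; caspase-3/7 activity read by luminescent Caspase-Glo 3/7 after 30 min at room temperature.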

[7] = Caspase-3/7 induction in CHO-K1 cells by small molecules, qHTS cell viability counter screen (AID 1346979); further: nearly all actives have a fitted effect of over 35% in size; further: potency means the concentration at half of the fitted maximal effect
Outline: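 Cells (CHO-K1, wild type) are plated at 1,500 per well and incubated 5hr. Test compounds in DMSO are then pinned in, followed by 16hr at 37C and 5% CO2. Viability is read by CellTiter-Fluor fluorescence after 1hr.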

[8] = Caspase-3/7 induction in CHO-K1 cells by small molecules, qHTS assay (AID 1346980); further: nearly all actives have a fitted effect of over 15% in size; further: potency means the concentration at half of the fitted maximal effect
Outline: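 Wild-type CHO-K1 cells exposed to compounds for 17hr at 37 C, 5% CO2. Caspase-3/7 activity then measured by Caspase-Glo 3/7 luminescence after 30min at room temperature.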

[9] = Caspase-3/7 induction in HepG2 cells by small molecules, qHTS cell viability counter screen (AID 1346981); further: nearly all actives have a fitted effect of over 30% in size; further: potency means the concentration at half of the fitted maximal effect; on activity change, negative = cytotoxicity: series mostly up to about 92 µM
Outline: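 Wild-type HepG2 cells, 2,000/well, settled 5 hr at 37 C, 5% CO2 before compound addition. Viability read by CellTiter-Fluor fluorescence, reagent added after 16 hr compound exposure, then 1 hr at 37C, in the same wells as the caspase read.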

[10] = biological target: Thyrotropin-releasing hormone receptor (Homo sapiens) (UniProt P34981); test: qHTS assay to identify small molecule antagonists of the thyrotropin-releasing hormone receptor (TRHR) signaling pathway (AID 1346877; active means well fitted inhibition curve with a large enough effect in the repeat runs, not every such curve was filed as active; further: series mostly up to about 51 µM)
Outline: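 TRHR-expressing HEK293 cells loaded with calcium dye for 2 h at 37 C; compounds pre-incubated 5 min at room temperature before TRH challenge at 1 nM final. Intracellular calcium fluorescence read kinetically for 3 min; 15 concentrations in triplicate.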
On the % scale 0 is the no-effect control and ±100 the full control effect.

Sequence of Thyrotropin-releasing hormone receptor (Homo sapiens) (P34981 whole entry, looked up): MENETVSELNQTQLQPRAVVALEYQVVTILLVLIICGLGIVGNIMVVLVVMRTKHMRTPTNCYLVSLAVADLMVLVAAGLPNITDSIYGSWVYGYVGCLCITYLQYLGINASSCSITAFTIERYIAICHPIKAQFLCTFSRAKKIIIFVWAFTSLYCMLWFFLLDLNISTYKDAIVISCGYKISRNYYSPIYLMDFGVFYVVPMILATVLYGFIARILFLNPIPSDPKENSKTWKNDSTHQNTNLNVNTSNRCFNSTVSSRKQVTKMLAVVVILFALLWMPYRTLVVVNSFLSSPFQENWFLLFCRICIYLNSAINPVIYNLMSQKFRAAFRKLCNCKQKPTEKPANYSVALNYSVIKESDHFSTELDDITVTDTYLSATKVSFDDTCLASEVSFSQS

Cc1cccc(C)c1C
inactive: Potency [1] | Potency [2] | outcome [3] | Potency [4] | Potency [5] | Potency [6] | Potency [7] | Potency [8] | Potency [9]

CCCCCCCCCCCC(=O)Cl
inactive: Potency [1] | Potency [2] | outcome [3] | Potency [4] | Potency [5] | Potency [6] | Potency [7] | Potency [8] | Potency [9]

CCOC(=O)OC(=O)OCC
inactive: Potency [1] | Potency [2] | outcome [3] | Potency [4] | Potency [5] | Potency [6] | Potency [7] | Potency [8] | Potency [9]

O=C(O)C[C@H](O)C[C@H](O)/C=C/c1c(C2CC2)nc2ccccc2c1-c1ccc(F)cc1
active: Potency [6] 10.3 µM | Potency [8] 5.8 µM
inactive: viability change, negative = cytotoxic [1] 0.256% [at 15.8 µM] | activity change, negative = cytotoxicity [2] 3.76% [at 15.8 µM] | activation [3] -0.423% [at 15.8 µM] | activity, negative = inhibition [10] 1.91% [at 10.5 µM] | activation [4] -0.474% [at 11.8 µM] | activity change, negative = cytotoxicity [5] -7.27% [at 19 µM] | activity change, negative = cytotoxicity [9] -8.1% [at 19 µM]

O=C(Nc1ccc([N+](=O)[O-])cc1)Nc1ccc([N+](=O)[O-])cc1 (tested in a mixture with another compound)
inactive: Potency [1] | Potency [2] | outcome [3] | Potency [10] | Potency [4] | Potency [5] | Potency [6] | Potency [8] | Potency [9]

C=C1C(CCl)(CCl)C2(Cl)C(Cl)C(Cl)C1(Cl)C2(Cl)Cl (configuration not stated)
inactive: Potency [1] | outcome [3] | Potency [10] | Potency [4]
active: Potency [2] 54.3 µM | Potency [7] 53.8 µM | Potency [8] 48 µM

COc1cc(OC)nc(NC(=O)NS(=O)(=O)Nc2ccccc2C(=O)N(C)C)n1
inactive: Potency [1] | Potency [2] | Potency [10] | Potency [4] | Potency [5] | Potency [6] | Potency [7] | Potency [8] | Potency [9]

CN1CCN(CCCN2c3ccccc3Sc3ccc(Cl)cc32)CC1
inactive: Potency [1] | Potency [2] | outcome [3] | Potency [6] | Potency [8]

CC(O)(c1ccc(Cl)cc1)c1ccc(Cl)cc1
inactive: Potency [1] | Potency [2] | outcome [3] | Potency [4] | Potency [8] | Potency [9]

CN1CCN(C)CC1
inactive: Potency [1] | Potency [2] | outcome [3] | Potency [5] | Potency [6] | Potency [7] | Potency [8] | Potency [9]

Clc1nc(C(Cl)(Cl)Cl)c(Cl)c(Cl)c1Cl
active: Potency [7] 30.6 µM | Potency [8] 30.6 µM
inactive: Potency [1] | Potency [2] | outcome [3] | Potency [4]

Nc1cccnc1N
inactive: Potency [1] | Potency [2] | outcome [3] | Potency [5] | Potency [6] | Potency [8]

c1ccc(-c2ccc(C(c3ccccc3)n3ccnc3)cc2)cc1 (configuration not stated)
inactive: Potency [1] | Potency [2] | outcome [3] | Potency [6] | Potency [8]
active: Potency [7] 18.8 µM

C=CC(=O)OCC(Br)CBr (configuration not stated)
inactive: Potency [1] | Potency [2] | outcome [3] | Potency [5] | Potency [6] | Potency [8] | Potency [9]

COc1cccc(-c2ccc(/C=C\CN3CCCCCC3)cc2Cl)c1
active: Potency [5] 48.3 µM
inactive: Potency [1] | Potency [2] | Potency [10] | Potency [4]

CC(C)C(=O)C(C)C
inactive: Potency [1] | Potency [2] | outcome [3] | Potency [5] | Potency [6] | Potency [7] | Potency [8] | Potency [9]

C1CCSC1
inactive: Potency [1] | Potency [2] | outcome [3] | Potency [5] | Potency [6] | Potency [7] | Potency [8] | Potency [9]

Nc1cc([N+](=O)[O-])cc(Cl)c1O
active: Potency [9] 61.1 µM
inactive: Potency [1] | Potency [2] | outcome [3] | Potency [4] | Potency [6] | Potency [8]

Nc1c(Br)cc([N+](=O)[O-])cc1Br
inactive: Potency [1] | Potency [2] | outcome [3] | Potency [5] | Potency [6] | Potency [7] | Potency [8] | Potency [9]

CN1CCN(CCCN2c3ccccc3Sc3ccc(C(F)(F)F)cc32)CC1
inactive: Potency [1] | Potency [2] | outcome [3] | Potency [6]
active: Potency [5] 23.7 µM | Potency [7] 33.5 µM

CC(=O)Nc1ccc(N=Nc2cc(C)ccc2O)cc1
active: Potency [7] 68.6 µM | Potency [9] 61.1 µM
inactive: Potency [1] | Potency [2] | outcome [3] | Potency [6] | Potency [8]

Clc1cccc(Cl)n1
inactive: Potency [1] | Potency [2] | outcome [3] | Potency [5] | Potency [6] | Potency [8] | Potency [9]

Cc1cc(C)c(O)c(C(C)(C)C)c1
inactive: Potency [1] | Potency [2] | outcome [3] | Potency [5] | Potency [8] | Potency [9]

Oc1ccc(C2(c3ccc(O)c(C4CCCCC4)c3)CCCCC2)cc1C1CCCCC1
inactive: Potency [10] | Potency [4]
active: Potency [1] 43.6 µM | Potency [2] 49 µM | Potency [5] 19.3 µM | Potency [6] 24.3 µM | Potency [7] 13.7 µM | Potency [8] 13.7 µM | Potency [9] 30.6 µM

CSc1ccc(O)cc1C
inactive: Potency [1] | Potency [2] | outcome [3] | Potency [6] | Potency [8] | Potency [9]

Cc1ccc(Cl)c(N)c1Cl
inactive: Potency [1] | Potency [2] | outcome [3] | Potency [6] | Potency [7] | Potency [8] | Potency [9]

[Cl][Sc]([Cl])[Cl]
inactive: Potency [1] | Potency [2] | outcome [3] | Potency [5] | Potency [6] | Potency [7] | Potency [8] | Potency [9]

O=S(=O)(c1ccc(OCc2ccccc2)cc1)c1ccccc1O
active: Potency [5] 61.1 µM | Potency [7] 43.3 µM
inactive: Potency [1] | Potency [2] | outcome [3] | Potency [6] | Potency [8]

CC(C)=CCC[C@H](C)CC=O
inactive: Potency [1] | Potency [2] | outcome [3] | Potency [5] | Potency [6] | Potency [7] | Potency [8] | Potency [9]
